Hit rate of the full screen: of about 310,000 compounds, about 11,000 (3.5%) were called active. Not shown: some 4% with an inconclusive outcome. The call rests on the fitted dose curve; in most records, active means well fitted inhibition curve with a large enough effect; inconclusive means small, poorly fitted or top-dose-only effect, or another doubt; inactive means no such curve, though single readings can be large or run the other way. Many of the other results were omitted from the sample, so actives are more common in it than they were.
Each molecule was assayed against 4'-phosphopantetheinyl transferase ffp (Bacillus subtilis) (UniProt Q9F4F7) (assay: qHTS Assay for Inhibitors of Bacillus subtilis Sfp phosphopantetheinyl transferase (PPTase)). Settings: Biochemical Sfp PPTase activity.
How it was run: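 Fluorescence-quenching assay: 15 nM Sfp-PPTase preincubated 15 min at room temperature with compound, then 5 uM rhodamine-CoA and 12.5 uM BHQ-2-labelled YbbR peptide added. Fluorescence (ex 525/em 598 nm) read at start and after 30 min; difference gives rate.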
Cc1ccc(N2C(=O)CC(Nc3cccc4ccccc34)C2=O)cc1 (centres undefined) was tested, and the largest response in the series, negative = inhibition was 3.72% (inactive). In the case of CNc1nnc(-c2ccco2)s1, the largest response in the series, negative = inhibition was 5.68% (inactive). Nc1nnnn1/N=C/c1cccc(Br)c1 was tested, and the largest response in the series, negative = inhibition was 2.63% (inactive). In the case of COCCCNC(=O)C1CC(=O)N(CCc2ccccc2)C1 (centres undefined), the largest response in the series, negative = inhibition was 9.12% (inactive). For Cn1c(=O)c2sccc2n(Cc2ccc(Br)cc2)c1=O, the largest response in the series, negative = inhibition was 5.6% (inactive). With CCOc1ccc2nc(N(CCN(C)C)C(=O)c3ccc4ccccc4c3)sc2c1 the Potency was 79.4 µM (active). CC1CCCN(CCOCCOc2ccccc2-c2ccccc2)C1 (centres undefined) was tested, and the largest response in the series, negative = inhibition was -31.6% (inactive). In the case of CCc1cccc(C)c1N1C(=O)CN(Cc2ccccc2)C1=S, the largest response in the series, negative = inhibition was 13.8% (inactive). COC(=O)c1ccc(CSc2ccc3nnc(-c4ccccc4)n3n2)o1 was tested, and the Potency was 70.8 µM (active). In the case of Cc1cccc(C2=N/C(=C/c3cccs3)C(=O)O2)c1, the largest response in the series, negative = inhibition was -1.85% (inactive). CC(C)Sc1nnc([C@H](Cc2ccccc2)NC(=O)OC(C)(C)C)o1 was tested, and the Potency was 50.1 µM (active). O=C(Nc1nnc(-c2ccc(F)cc2)s1)c1c(F)cccc1Cl was tested, and the largest response in the series, negative = inhibition was 11.5% (inactive). In the case of COc1ccc(NC(=O)CSc2nnc(-c3cccs3)n2Cc2ccco2)cc1OC, the Potency was 22.4 µM (active). COC(=O)c1sc(N2CCN(Cc3ccccc3)CC2)nc1N was tested, and the largest response in the series, negative = inhibition was -0.821% (inactive). With CN(C)CCNc1ccc(-c2n[nH]c(=O)c3ccccc23)cc1[N+](=O)[O-] the largest response in the series, negative = inhibition was 16.7% (inactive). In the case of S=c1[nH]c2ccccc2c2ccccc12, the Potency was 50.1 µM (active). For COC1=C/C(=C/c2c(N)n3nc(CC(=O)N4CCOCC4)sc3nc2=O)C=CC1=O, the largest response in the series, negative = inhibition was -2.99% (inactive). CN(c1ccc(O)cc1)c1nc(-c2cccnc2)cs1 was tested, and the largest response in the series, negative = inhibition was 0.24% (inactive). In the case of Cc1sc2ncn(CC(=O)NCCN(C)C)c(=O)c2c1S(=O)(=O)N1CCC(C)CC1, the largest response in the series, negative = inhibition was 16.8% (inactive). With O=C1C=CC(=O)N1c1ccc(N2CCCCC2)cc1 the Potency was 7.08 µM (active). For CCc1ccccc1NC(=O)[C@@H]1CCC(=O)N1C1OC(=O)c2c1ccc(OC)c2OC (some centres undefined), the largest response in the series, negative = inhibition was 9.06% (inactive). With COC(=O)c1ccc2c(=O)n(CCN3CCOCC3)c(SCC(=O)Nc3cccc(OC)c3)nc2c1 the largest response in the series, negative = inhibition was 0.982% (inactive). O=C(CCNC(=O)C1CCN(S(=O)(=O)c2ccccc2)CC1)NC1CC1 was tested, and the largest response in the series, negative = inhibition was 5.65% (inactive). For CCOc1ccc(S(=O)(=O)N2CCC(C(=O)NCc3ccccn3)CC2)cc1Cl, the largest response in the series, negative = inhibition was 5.52% (inactive). For COc1ccc(CNc2ncncc2-c2ccccc2C)c(OC)c1, the largest response in the series, negative = inhibition was -23.8% (inactive). O=C(Nc1ccc2nccnc2c1)c1ccco1 was tested, and the largest response in the series, negative = inhibition was 15.4% (inactive). With COc1ccc(/C=C/C(=O)N2CCCC2)cc1OC the largest response in the series, negative = inhibition was -0.604% (inactive). For O=C1COc2ccc(S(=O)(=O)Nc3ccc(OC(F)(F)F)cc3)cc2N1, the largest response in the series, negative = inhibition was 25.6% (inactive). With CCC(C)NC(=O)c1ccccc1NC(=O)c1ccccc1N(C)S(C)(=O)=O (centres undefined) the largest response in the series, negative = inhibition was 17.5% (inactive). For CC1CC(C)CN(C(=O)C2CC(=O)N(c3ccc(F)cc3)C2)C1 (centres undefined), the largest response in the series, negative = inhibition was 0.935% (inactive). In the case of COc1cc(C(C(=O)NC2CCCC2)N(C(=O)c2ccco2)c2ccccc2C(C)=O)cc(OC)c1OC (centres undefined), the largest response in the series, negative = inhibition was 9.66% (inactive). In the case of Cn1c(SCC(=O)N2CCCC2)nnc1-c1ccc2c(c1)OCO2, the largest response in the series, negative = inhibition was 8.6% (inactive). With O=C(N/N=C/c1ccc(O)c2ccccc12)c1cccnc1 the largest response in the series, negative = inhibition was 7.11% (inactive). In the case of COc1ccc(C(=O)NC2CC2)cc1OC1CCN(C/C=C/c2ccccc2)CC1, the largest response in the series, negative = inhibition was 8.51% (inactive). In the case of CC(=O)OCC1OC(C#CCCCc2ccccc2)C=CC1OC(C)=O (centres undefined), the largest response in the series, negative = inhibition was 17.9% (inactive). In the case of c1ccc(Nc2n[nH]nc2-c2ccccc2)cc1, the largest response in the series, negative = inhibition was 1.39% (inactive). For O=C(CCc1nnc(Cc2ccc3c(c2)OCO3)o1)NCCc1ccccc1Cl, the largest response in the series, negative = inhibition was -0.572% (inactive). CCOc1ccc(S(=O)(=O)N2CCC(c3ccccc3)CC2)cc1C(=O)O was tested, and the largest response in the series, negative = inhibition was 13.6% (inactive). In the case of CCn1cc(C(=O)NCC2CCCO2)c(=O)c2cc(S(=O)(=O)N3CCCCC3)ccc21 (centres undefined), the largest response in the series, negative = inhibition was 4.08% (inactive). For CCC(C)[C@H]1COCCS(=O)(=O)N1Cc1ccc(C)cc1 (some centres undefined), the largest response in the series, negative = inhibition was 13.1% (inactive). With CCOC(=O)c1sc(NC(=O)CSc2ncccn2)c(C#N)c1C the largest response in the series, negative = inhibition was 15.3% (inactive). O=S(=O)(c1ccc(Br)cc1)c1nc(-c2ccccc2)oc1N1CCOCC1 was tested, and the largest response in the series, negative = inhibition was -5.06% (inactive). For CCn1c(CNc2ccc(OC)cc2)nnc1SCC(=O)c1ccc(OC)cc1, the Potency was 28.2 µM (active). CN(C)c1nc(NN)nc(Nc2ccc(F)cc2)n1 was tested, and the largest response in the series, negative = inhibition was -5.52% (inactive). For Cc1[nH][nH]c(=O)c1C(c1ccc(-c2ccc(Cl)cc2)o1)c1c(C)[nH][nH]c1=O, the Potency was 39.8 µM (active). Cn1c(SCC(=O)c2cccs2)nnc1-c1ccco1 was tested, and the Potency was 22.4 µM (active). CCC(CC)c1nnc(NC(=O)C2CCN(C(=O)c3ccco3)CC2)s1 was tested, and the Potency was 39.8 µM (active). For S=c1nccc(-c2cc(Cl)sc2Cl)[nH]1, the Potency was 79.4 µM (active). CC(C)(C)c1ccc(NC(=O)NCc2ccco2)cc1 was tested, and the largest response in the series, negative = inhibition was 8.16% (inactive). For Cc1ccc(SCC(CC(C)C)N2CCN(CCc3ccccc3)CCC2=O)cc1 (centres undefined), the largest response in the series, negative = inhibition was -29.9% (inactive). With Cc1ccc(/C=C2\SC(=S)N(CCC(=O)Nc3ccc(O)cc3)C2=O)cc1 the largest response in the series, negative = inhibition was 15.8% (inactive). With Brc1ccc(-c2nn[nH]n2)cc1 the largest response in the series, negative = inhibition was 19% (inactive). With COc1cc(Cl)c(C)cc1NC(=O)CSc1nnc(-c2ccco2)n1CC(C)C the Potency was 44.7 µM (active). In the case of CC(=O)Nc1ccc(N2CCOCC2)c(C(=O)Nc2cccc(C)c2)c1, the largest response in the series, negative = inhibition was 6.24% (inactive). CC1CCN(CC(=O)Nc2nccs2)CC1 was tested, and the largest response in the series, negative = inhibition was 6.83% (inactive). In the case of COC(=O)C1=C(C)N=C2SC(C)C(=O)N2C1/C=C/c1ccccc1 (centres undefined), the largest response in the series, negative = inhibition was 18.9% (inactive). In the case of O=C(c1ccc(Cl)cc1)c1cnc(Nc2ccccc2)s1, the largest response in the series, negative = inhibition was -3.35% (inactive). For CC(=O)c1cccc(NC(=O)C2CCN(C(=O)c3ccccc3Cl)CC2)c1, the largest response in the series, negative = inhibition was -3.58% (inactive). Cc1ccc(S(=O)(=O)NNC(=O)/C=C/c2cccc(F)c2)cc1 was tested, and the largest response in the series, negative = inhibition was 9.18% (inactive). For CCC(c1nnnn1Cc1ccco1)N(CCc1ccccc1)Cc1cc2ccc(OC)cc2[nH]c1=O (centres undefined), the largest response in the series, negative = inhibition was -15.9% (inactive). With CN(C)CCCN(C(=O)c1ccc(S(=O)(=O)N2CCCCCC2)cc1)c1nc2ccc(Br)cc2s1 the Potency was 50.1 µM (active). For O=C(C1CC(=O)N(c2ccc(Br)cc2)C1)N1CCCC1 (centres undefined), the largest response in the series, negative = inhibition was 5.88% (inactive). With O=Cc1cn(-c2ccccc2)nc1-c1ccccn1 the largest response in the series, negative = inhibition was 19.4% (inactive). For COc1ccc(N2C(=O)CC(N3CCC(C(N)=O)CC3)C2=O)cc1 (centres undefined), the largest response in the series, negative = inhibition was -13.3% (inactive). With CCN1CCCC1CNC(=O)c1cc2cc(OC)c(OC)cc2[nH]1 (centres undefined) the largest response in the series, negative = inhibition was 18.4% (inactive). COc1ccc(C)cc1NC(=O)c1[nH]c(C)c(C(C)=O)c1C was tested, and the largest response in the series, negative = inhibition was 1.79% (inactive). For C=CCc1ccccc1OCC(O)CN1CCN(CCO)CC1 (centres undefined), the largest response in the series, negative = inhibition was 5.68% (inactive). For Cc1cc(C2=NNC(=Nc3ccc(S(=O)(=O)N4CCOCC4)cc3)SC2)c(C)n1CC1CCCO1 (centres undefined), the Potency was 22.4 µM (active). For COc1cc(NS(=O)(=O)c2ccc(NC(=S)NC(=O)c3ccc(Br)cc3)cc2)ncn1, the largest response in the series, negative = inhibition was 1.72% (inactive). CCOc1ccc(N(CC(=O)Nc2cccc(OC)c2)S(C)(=O)=O)cc1 was tested, and the largest response in the series, negative = inhibition was 21.6% (inactive). CCOc1ccc(S(=O)(=O)Nc2ccc(OC)nc2)cc1 was tested, and the largest response in the series, negative = inhibition was 11.7% (inactive). With O=C(CCCn1c(SCC(=O)c2ccccc2)nc2ccccc2c1=O)NCC1CCCO1 (centres undefined) the largest response in the series, negative = inhibition was -21.1% (inactive). With Cc1ccc(S(=O)(=O)N(CC(O)CN2C(=O)NC(C)(C)C2=O)c2cccc([N+](=O)[O-])c2)cc1 (centres undefined) the largest response in the series, negative = inhibition was 5.58% (inactive). In the case of COc1ccc(-c2nnc3ccc(SCc4ccccc4)nn23)cc1, the largest response in the series, negative = inhibition was -4.23% (inactive). In the case of CC(=O)Nc1ccc(S(=O)(=O)NC2Cc3ccccc3C2)cc1, the largest response in the series, negative = inhibition was 10.7% (inactive). With COc1ccc(C(=O)CSc2n[nH]c(N)n2)cc1 the Potency was 56.2 µM (active). For N#Cc1c(-c2ccccc2)cc(-c2ccccc2)nc1SCC(=O)O, the Potency was 35.5 µM (active). With CCOC(=O)C1=C(c2ccccc2)NC(=O)NC1c1cc(OCC)c(O)c([N+](=O)[O-])c1 (centres undefined) the largest response in the series, negative = inhibition was 10.9% (inactive). COc1cccc(CNC(=O)C2CCCN(S(=O)(=O)N3CC(C)CC(C)C3)C2)c1 (centres undefined) was tested, and the largest response in the series, negative = inhibition was 6.86% (inactive). COc1cc(NC(=S)N2CCCC(C)C2)c(OC)cc1Cl (centres undefined) was tested, and the Potency was 14.1 µM (active). CCOC(=O)C1CN(S(=O)(=O)c2ccc(OC)cc2)c2cc(Cl)ccc2O1 (centres undefined) was tested, and the largest response in the series, negative = inhibition was 3.4% (inactive). For O=[N+]([O-])c1ccc(N=Cc2c(O)ccc3ccccc23)cc1, the largest response in the series, negative = inhibition was -6.3% (inactive). For Cc1ccsc1-c1cc(C(=O)O)c2c(ccc3ccccc32)n1, the largest response in the series, negative = inhibition was 5.93% (inactive). In the case of COc1ccccc1C(=O)N/C(=C/c1ccco1)C(=O)Nc1ccc(C(=O)O)cc1, the Potency was 50.1 µM (active). For CCCCC(C(=O)NC(C)(C)C)N(Cc1ccccc1)C(=O)c1snc(C(N)=O)c1N (centres undefined), the largest response in the series, negative = inhibition was 3.56% (inactive). With Cc1ccc(-c2nn(-c3ccccc3)cc2/C=C/C(=O)Nc2cccc(S(N)(=O)=O)c2)cc1 the largest response in the series, negative = inhibition was 12.2% (inactive). O=C(c1ccc(S(=O)(=O)N2CCCC2)cc1)N1CCN(c2ccccc2F)CC1 was tested, and the largest response in the series, negative = inhibition was 11.7% (inactive). CN(Cc1ccco1)c1cc(-c2ccccc2C(F)(F)F)ncn1 was tested, and the largest response in the series, negative = inhibition was -8.82% (inactive). In the case of C=CCCN(C(Cc1ccccc1)C(=O)OC)S(=O)(=O)c1cc(Br)ccc1Br (centres undefined), the largest response in the series, negative = inhibition was 7.63% (inactive). For O=C(O)c1ccc2c(c1)C(=O)N(NC(=O)c1ccc(O)cc1)C2=O, the largest response in the series, negative = inhibition was 1.07% (inactive). CS(=O)(=O)c1ccc2nc(NC(=O)CN3CCCCCC3)sc2c1 was tested, and the largest response in the series, negative = inhibition was -29.2% (inactive). For O=C(N/N=C/c1ccccn1)c1cccnc1, the Potency was 2 µM (active). In the case of O=C(Nc1ccc(Cl)cn1)Nc1cccs1, the Potency was 39.8 µM (active). With CCOC(=O)C1(Cc2ccccc2C)CCCN(C(=O)CN2C(=O)CSC2=O)C1 (centres undefined) the largest response in the series, negative = inhibition was 3.9% (inactive).
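Further: the enzyme is Sfp with the accession as filed and its product quenches rhodamine fluorescence.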
Potency means the concentration at half of the fitted maximal effect.
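Wherever largest response in the series, negative = inhibition is given: 0% = enzyme reaction without inhibitor and -100% = no enzyme wells.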
